Several values for one entry are separate records, joined by “and”; a condition that tells them apart may be missing. Equal entries are not always repeated. The panel holds about 79,000 compounds, 15% with a hit somewhere; the sample as a whole holds those more often. Activity calls are given as the source filed them. Cut-off read from the data, not from the text of the source: active = growth inhibition above about 70%; inactive = the rest.
Legend:
[1] = NCI Yeast Anticancer Drug Screen. Data for the rad50 strain (AID 155);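 note: 0% = growth of vehicle-only cultures of the same strain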; settings: S. cerevisiae rad50 strain growth inhibition, stronger effect = higher value; at 50.0 µM unless noted
Summary of the method: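 Inhibition values express reduced yeast growth in compound-treated cultures relative to vehicle-treated controls.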

[2] = NCI Yeast Anticancer Drug Screen. Data for the mec2-1 strain (AID 157); settings: S. cerevisiae mec2-1 strain, stronger effect = higher value; at 50.0 µM unless noted
Summary of the method: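 Growth inhibition is read against vehicle-treated controls after compound exposure of the mec2-1 yeast strain, which is defective in DNA damage repair or cell cycle control.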

[3] = NCI Yeast Anticancer Drug Screen. Data for the sgs1 mgt1 strain (AID 161);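 note: 0% = growth of cultures given vehicle only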; settings: S. cerevisiae sgs1 mgt1 strain, stronger effect = higher value; at 50.0 µM unless noted
Summary of the method: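 Growth of a repair-deficient yeast mutant was monitored after compound treatment and expressed as inhibition relative to vehicle-treated cultures.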

[4] = NCI Yeast Anticancer Drug Screen. Data for the cln2 rad14 strain (AID 165);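 note: 0% = growth equal to vehicle treated cultures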; settings: S. cerevisiae cln2 rad14 strain, stronger effect = higher value; at 50.0 µM unless noted
Summary of the method: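 Growth inhibition, relative to vehicle-treated controls, is the read-out. The test organism is a yeast strain with defined genetic alterations, cln2 rad14.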

[5] = NCI Yeast Anticancer Drug Screen. Data for the bub3 strain (AID 167); settings: S. cerevisiae bub3 mutant strain, stronger effect = higher value; at 50.0 µM unless noted
Summary of the method: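 Steps: expose the mutant yeast strain to compound; grow alongside vehicle-treated cultures; measure growth; express inhibition against the vehicle cultures.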

[6] = NCI Yeast Anticancer Drug Screen. Data for the mlh1 rad18 strain (AID 175); settings: S. cerevisiae mlh1 rad18 strain growth inhibition, stronger effect = higher value; at 50.0 µM unless noted
Summary of the method: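 Cells of a genetically altered yeast strain, deficient in DNA damage repair, were treated with compound. Their growth was then compared with that of vehicle-treated cultures to give inhibition.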

Measured: growth inhibition

O=C(CSc1n[nH]c(=S)c2nc[nH]c12)c1ccc(Br)cc1
inactive: [1] 11.7% | [2] -0.2% | [3] 21.6% | [4] 33.1% | [5] -0.4% | [6] -8.65%

O=C(OCC(OC(=O)c1ccccc1)C1OCOC2COCOC21)c1ccccc1 (stereo not given)
inactive: [1] 3.35% | [2] -1.3% | [3] -5.6% | [4] -24.2% | [5] 0.45% | [6] 11.4%

Cc1cn(C2CC(ON)C(CO)O2)c(=O)[nH]c1=O (stereo not given)
inactive: [1] -8.1% | [2] -1.15% | [3] 23.2% | [4] 13.9% | [5] 6.25% | [6] -48%

Cc1ccc(S(=O)(=O)OC2C(OCc3ccccc3)OC(CO)C2O)cc1 (stereo not given)
inactive: [1] -6% | [2] 6.65% | [3] -9.2% | [4] 15.3% | [5] -0.6% | [6] -9.15%

O=c1[nH]c(/C=C/c2ccccc2)c([N+](=O)[O-])c(=O)[nH]1
inactive: [1] -7% | [2] 2.9% | [3] -12.7% | [4] -19.6% | [5] 26.6% | [6] 16.8%

COc1cc2c(cc1OC)C(=O)/C(=C/c1cc(OC)c(OC)c(OC)c1)C2
inactive: [1] -33.8% | [2] -35.5% | [3] -69.8% | [4] -38.6% | [5] -12.8% | [6] -69%

CCCCCC[P+](c1ccccc1)(c1ccccc1)c1ccccc1
active: [1] 97.7% | [2] 98.4% | [3] 98% | [4] 95% | [5] 96.1% | [6] 97.8%

CC(=O)Nc1ccc(S(N)(=O)=O)cc1
inactive: [1] 16.6% and -34.8% | [2] 15.6% and 8.55% | [3] 16.1% and 21.3% | [4] 12% and -4.55% | [5] 1.75% and -3.65% | [6] 13.6% and 37%

COC(=O)C(=O)C1(c2ccccc2)C(=O)C(c2ccccc2)=CC1O (stereo not given)
inactive: [1] 15.3% | [2] 10.5% | [3] 10.1% | [4] 0.7% | [5] 8.4% | [6] 18.6%

[O-][N+](CCO)(CCO)c1ncnc2nc[nH]c12
inactive: [1] -2.35% | [2] -12.7% | [3] -0.45% | [4] -8.9% | [5] -63.7% | [6] 18.4%

Cc1cc2c(cc1Cl)SC(NNC1=NCCN1)=NS2(=O)=O
inactive: [1] -23.1% | [2] -8.65% | [3] -20% | [4] -2.25% | [5] -17.9% | [6] 9.95%

CC(=O)[CH-]C(=O)c1ccccc1.CC(=O)[CH-]C(=O)c1ccccc1.CC1(C)OCC(C2OC3OC(C)(C)OC3C2[O-])O1.CC[O-].[Ti+4] (stereo not given)
inactive: [1] 41.4% | [2] 24.1% | [3] 35.5% | [4] 23% | [5] 31.2% | [6] 33.4%

O=C(Cc1ccccc1)c1ccccc1C(=O)NCc1ccncc1
inactive: [1] 1.7% | [2] 2.05% | [3] 2.25% | [4] -20.5% | [5] 9% | [6] -0.6%

NC(=S)N/N=C1/CN(c2ccc(Cl)c(Cl)c2)CC(=O)C1c1nc2ccccc2s1 (stereo not given)
inactive: [1] 49.1% | [2] 28.6% | [3] 53% | [4] 26.1% | [5] -0.65% | [6] 52.2%

Cc1cc2ccccc2cn1
inactive: [1] 1% and 29.1% | [2] -23.1% and 16.6% | [3] 5.55% and 19.2% | [4] -30.6% and -34.1% | [5] 5.95% and 10.8% | [6] 4.75% and 24.6%

Cc1ccc(S(=O)(=O)Oc2ccc3oc4cccc(NCCN(C)C)c4c(=O)c3c2)cc1
inactive: [1] -3.5% | [2] -13.7% | [3] -21.4% | [4] 5% | [5] -6.4% | [6] 3.1%

c1cc(-c2ncc[nH]2)ccn1
inactive: [1] -6.9% | [2] -12.2% | [3] -4.25% | [4] -4.05% | [5] 6.1% | [6] -8.2%

Cc1cc([N+](=O)[O-])c(Nc2ccc(C)c(Cl)c2)c([N+](=O)[O-])c1
inactive: [1] 8.15% | [2] 36.7% | [3] 29.6% | [4] -8.05% | [5] 52.1% | [6] 33.6%

COC(=O)C(CCC1(C)OCCO1)C(C)=O (stereo not given)
inactive: [1] -10.4% | [2] -0.85% | [3] -9% | [4] 7.65% | [5] -1.55% | [6] -13%

Cc1cc(NC(=O)C(=O)Cc2nc3ccccc3s2)ccc1Cl
inactive: [1] 25.9% | [2] 12.7% | [3] 21.9% | [4] 43.9% | [5] 10.9% | [6] 19.1%

COC1CC(OC2CCC3(C)C(CCC45CCC(C6=CC(=O)OC6)C(C)(CCC43)C5=O)C2)OC(C)C1O (stereo not given)
inactive: [1] 22.4% | [2] -11.7% | [3] 2.6% | [4] 17.6% | [5] 12.8% | [6] -17.9%

O=C(Oc1ccc(Cl)cc1)c1ccc([N+](=O)[O-])cc1
inactive: [1] 12.2% | [2] 26.1% | [3] 9.9% | [4] 2.7% | [5] 8.65% | [6] 0.2%

O=C(NCCCN1CCN(CCCNC(=O)Nc2ccc(N=Nc3ccccc3)cc2)CC1)Nc1ccc(N=Nc2ccccc2)cc1
inactive: [1] -0.95% | [2] 16.3% | [3] 0.65% | [4] -3.3% | [5] -1.8% | [6] 14.6%

C[N+](C)(CCCCCCCCCC[N+](C)(C)CC(=O)c1ccccc1)CC(=O)c1ccccc1
inactive: [1] 36.2% | [2] -7.25% | [3] 24.7% | [4] -11.8% | [5] 0.4% | [6] 18.1%

CCOC(=O)/C(Cc1ccc2ccccc2n1)=N/O
inactive: [1] -6.35% | [2] -26.2% | [3] 0.9% | [4] -16.8% | [5] 13.7% | [6] 6.25%

CCCCCCCCCCCCCCCCCCCCCCCCC(=O)O
inactive: [1] -18.6% | [2] -22.6% | [3] -11.4% | [4] 4.15% | [5] -33.5% | [6] -25.5%

CC1=NCC[N+]1(CCc1ccccc1)Cc1ccccc1 (stereo not given)
inactive: [1] 3.15% | [2] -5% | [3] -19.8% | [4] -26.9% | [5] -35% | [6] -11.7%

CN(C)/N=C/C=C1\N=C(c2ccccc2)OC1=O
inactive: [1] 5.75% | [2] -10.6% | [3] -17.9% | [4] -45.7% | [5] -0.75% | [6] -10.9%

O=C(C[n+]1ccccc1)c1ccc(O)c(I)c1
inactive: [1] -5.4% | [2] 7.65% | [3] 21.9% | [4] 21.7% | [5] 0.35% | [6] 7.4%

COc1ccc(C2=Nc3ccccc3N=C(SC)C2)cc1
inactive: [1] 42.2% | [2] -5.3% | [3] 51.1% | [4] 6.75% | [5] 53.7% | [6] 32.5%

Cc1ccc([N+](=O)[O-])cc1NC(=O)Sc1ccc(C(C)(C)C)cc1C
inactive: [1] 5.2% | [2] 6.9% | [3] 4.65% | [4] -11.4% | [5] 3.4% | [6] 8.8%

CC(=O)OC(C)(C)C#CC(C)(C)OC(C)=O
inactive: [1] -9.95% | [2] -24.4% | [3] -15.4% | [4] 3% | [5] -11.7% | [6] -19.3%

CC(=O)CCOC(=O)c1cc([N+](=O)[O-])cc([N+](=O)[O-])c1
inactive: [1] 13.2% | [2] -4.1% | [3] 14.4% | [4] 2.6% | [5] 16.9% | [6] 3%

Nc1ccccc1S(=O)(=O)Nc1ccccc1
inactive: [1] 30.9% | [2] 18.9% | [3] 12.5% | [4] -10.3% | [5] -28.4% | [6] 21.4%

CC(=O)c1c(Cl)nnc(-c2ccccc2)c1-c1ccccc1
inactive: [1] -9% | [2] 0.05% | [3] -9.2% | [4] -21.9% | [5] -11.7% | [6] -12.3%

CC1(CI)COC(c2ccccc2)(C2CCCCC2)OC1 (stereo not given)
inactive: [1] 2.95% | [2] -5.15% | [3] 5.2% | [4] 35.3% | [5] -16.2% | [6] 15.9%

Oc1[nH]c2ccccc2c1N=NC(=S)Nc1ccccc1
inactive: [1] 12.6% | [2] 2.5% | [3] -2.3% | [4] -13.1% | [5] -11.4% | [6] -4.75%

COc1ccc(-c2nnc(N)s2)cc1OC
inactive: [1] 16.4% | [2] 2.7% | [3] 2.8% | [4] -1.6% | [5] -7.05% | [6] 6.35%

CC1=C(C(=O)Nc2ccccc2)C(c2ccc3c(c2)OCO3)C(C(=O)Nc2ccccc2)=C(C)N1
inactive: [1] 38.3% | [2] 33.5% | [3] 10.5% | [4] 17.1% | [5] 38.5% | [6] 27.1%

NCC(=O)c1ccc2cc(Br)c3ccccc3c2c1
inactive: [1] 5.7% | [2] 0.45% | [3] -1.2% | [4] 17.9% | [5] 12.4% | [6] 0.15%
